Bioassay records deposited in PubChem BioAssay by National Center for Advancing Translational Sciences (NCATS).
An excerpt weighted towards active compounds, which were near 3.3% of everything screened.
HBB splice mod: modulators of hemoglobin beta chain splicing; HBB splicing reporter cell assay, activation; EGFP reporter with mutant IVS2-654 intron; response scale: normalised to 500 nM splice-correcting PNA; Potency, µM (titrated, usually from 46.1 µM), for inactives: at the highest dose activation, most hits filed as activators; 65,000 tested, 0.06% active; AID 925; note: potency is the fitted concentration of half-maximal effect; 0% is about no effect
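Compounds were applied for 2 days to HeLa EGFP-654 cells, 500/well in Optimem with 2% FCS. The reporter's EGFP is disrupted by mis-splicing of beta-globin intron IVS2-654. Readout: summed well GFP fluorescence from 488 nm laser scanning; reference was 500 nM antisense […] 654 PNA.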
GFP derepression: derepresses silenced GFP locus in mouse C127i cells. mouse C127i GFP locus derepression, cytometry, 30 h. Potency, µM (titrated, usually from 46.1 µM), for the others: top-dose GFP derepression (activation). 68,000 tested, 0.09% active. AID 597; note: % of control where 0% means no effect
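Read-out is the number of GFP-positive cells, scored as fluorescent objects 20 to 120 um wide, reflecting derepression of a silenced CMV-GFP reporter in murine C127i cells after 30 h compound exposure at 37 C.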
Luciferase inh: firefly luciferase inhibition | P08659 | purified firefly luciferase, luminescence, 8 min | Potency, µM (titrated, usually from 57.1 µM), without a hit: at the highest dose activity change, negative = inhibition, hits mostly inhibitors | 72,000 tested, 2.2% active | AID 411; note: potency is the fitted concentration of half-maximal effect; % is set by controls: 0 for no effect and ±100 for the full control effect; nearly all actives have a fitted effect of over 40% in size
Target sequence (P08659 whole entry, looked up): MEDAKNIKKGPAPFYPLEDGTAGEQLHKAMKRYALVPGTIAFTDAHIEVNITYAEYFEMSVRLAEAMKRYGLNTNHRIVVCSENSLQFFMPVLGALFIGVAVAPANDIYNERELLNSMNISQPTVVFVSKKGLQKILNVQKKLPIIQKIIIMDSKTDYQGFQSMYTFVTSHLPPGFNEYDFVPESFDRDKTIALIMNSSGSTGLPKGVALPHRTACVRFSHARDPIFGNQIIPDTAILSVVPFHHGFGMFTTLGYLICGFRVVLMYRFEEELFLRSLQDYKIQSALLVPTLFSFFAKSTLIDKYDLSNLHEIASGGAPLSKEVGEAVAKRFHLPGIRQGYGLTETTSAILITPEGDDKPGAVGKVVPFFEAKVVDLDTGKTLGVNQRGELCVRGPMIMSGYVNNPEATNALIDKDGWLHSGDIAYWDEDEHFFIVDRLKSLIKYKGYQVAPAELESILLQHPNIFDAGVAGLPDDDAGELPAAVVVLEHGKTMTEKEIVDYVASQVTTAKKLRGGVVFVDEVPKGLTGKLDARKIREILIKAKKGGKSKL
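qHTS concentration-response profiling: light output of P. pyralis luciferase with luciferin and 10 uM ATP, imidazole buffer pH 7.2. Read by luminescence after 8-min room-temperature incubation.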
Bst PK mod: alters activity of Bacillus stearothermophilus pyruvate kinase; Potency, µM; 51,000 tested, 1.2% active; purified pyruvate kinase, luminescence ATP production; ribose 5-phosphate activator present at AC10; in the data active = potency below about 11 µM; inconclusive = mostly about 12 µM to 25 µM;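 the screen sought inhibitors and activators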;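 note: potency is the fitted concentration of half-maximal effect; scaled between full activation by ribose 5 phosphate and full inhibition by luteolin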
GBA mod: human lysosomal glucosylceramidase modulation. P04062. purified enzyme, resorufin glucoside fluorescence (screen aimed at inhibitors), 20 min. Potency, µM. 48,000 tested, 1.1% active; in the data active = potency below about 15 µM; inconclusive = mostly about 16 µM to 33 µM;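 note: potency is the fitted concentration of half-maximal effect; the screen sought inhibitors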
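Wild-type enzyme at 0.2 nM final in 50mM citric acid/KH2PO4, 10mM sodium taurocholate, 0.01% tween-20, pH 5.9, with resorufin beta-D-glucopyranoside at 30 uM final. Compounds titrated, 20 min at RT, red fluorescence read; AC50 from titration.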
Ub-GFP proteasome: proteasome inhibitors stabilizing ubiquitin-GFP reporter | Ubiquitin-GFP reporter cells, proteasome inhibition, GFP fluorescence; response scale: untreated = 0%, 10 µM MG-132 = 100% | Potency, µM (highest dose often 45.9 µM), for inactives: at the highest dose activation (GFP accumulation), most hits filed as activators | 67,000 tested, under 10 active | AID 526; active = well fitted activation curve with a large enough effect, not every such curve was filed as active; inconclusive = small, poorly fitted or top-dose-only effect, or another doubt; inactive = no such curve, though single readings can be large or run the other way; note: potency is the fitted concentration of half-maximal effect
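Proteasome block read as GFP accumulation: ubiquitin(G76V)-GFP U2OS cells exposed to compound (2.9 nM–46 uM) for 4 hr at 37 C. Normalization used untreated cells as 0% and 10 uM MG-132 as 100%; concentration-response curves fitted.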
The depositor's hits bear a star; i = inactive; ? = inconclusive; / = not tested or not shown; [ ] = remark or other dose. Unless noted, calls come from the whole dose curve; as a rule, active = well fitted curve in the direction sought with a large enough effect; inconclusive = small, poorly fitted or top-dose-only effect, or another doubt; inactive = no such curve, though single readings can be large; an effect the other way counts as inactive or inconclusive.

SMILES	HBB splice mod	GFP derepression	Luciferase inh	Bst PK mod	GBA mod	Ub-GFP proteasome
CC(C)C(=O)NC(c1ccco1)c1ccc2cccnc2c1O (stereo not given)	-2%[9.22 µM]	4µM*	1%	/	/	13%
Cc1ccc(-c2nnc(-c3ccc4ccccc4c3)o2)cc1	2%[9.22 µM]	14%[9.22 µM]	-6%[11.4 µM]	/	/	-2%[9.17 µM]
Cc1cccc(/N=C/c2c(O)[nH]c3ccccc23)n1	0%	7%	4µM*	/	/	-11%
Cn1cc(-c2nc3cnc(N4CCNCC4)nc3n(C)c2=O)c2ccccc21	1%	16%[9.22 µM]	-4%[11.4 µM]	/	/	-7%
O=C1OC(=O)[C@@H]2[C@@H]1[C@@H]1CC[C@H]2O1	0%	-5%[9.22 µM]	1%[11.4 µM]	/	/	-5%
Cc1noc(C)c1-c1cc(N(C)Cc2ccco2)ncn1	0%	0%[9.22 µM]	2%[2.29 µM]	/	/	-2%
Cc1nc2nc(-c3ccccc3)cn2nc1C	-1%	-1%	13µM*	i	>77	5%
Cc1ccc(C(=O)Nc2ccccc2C(=O)NC(CC(=O)O)C(=O)O)cc1 (stereo not given)	-1%	1%	32µM*	/	10*	2%
CCOc1ccc(-c2nc(C#N)c(N3CCN(C)CC3)o2)cc1	-1%	-1%	1%	?	?	3%
O=Nc1c2nc3ccccc3n(O)c-2c2ccccc12	5%	1%	-6%	7.3*	>77	-13%
O=C(Nc1ccc2nc(-c3ccco3)[nH]c2c1)c1ccco1	/	-1%	13µM*	10*	>77	11%
CC(=O)[C@H]1CC[C@@H]2[C@]1(C)CC=C1[C@]23C=C[C@]2(C[C@H](O)CC[C@@]12C)[C@H](C(=O)O)[C@@H]3C(=O)O	0%[9.22 µM]	2%[9.22 µM]	4%[11.4 µM]	/	/	1%[9.17 µM]
O=C(Nc1ccc(NC(=O)C2CCCCC2)cn1)c1ccco1	/	-2%	5µM*	i	9.8*	-2%
N=c1n(CCO)c2ccccc2n1Cc1ccc(Cl)cc1	0%[57.5 µM]	0%	-1%	>57	?	0%
O=C(NC1CCCC1)C(c1cccs1)N(Cc1ccco1)C(=O)Cn1nnc(-c2cccs2)n1 (stereo not given)	/	-2%	-4%	>57	11*	-2%
Cc1ccc(S(=O)(=O)Nc2cc(C(=O)NCCN(C)C)ccc2N2CCCCC2)cc1	-1%	-1%	0%	/	?	2%
N#Cc1nc(COc2ccccc2)oc1NCCCn1ccnc1	2%	0%	-4%	>57	/	-7%
CC(C)Nc1ncnc2c1cnn2-c1ccc(Cl)cc1	-1%	/	2.5µM*	/	/	4%
Cc1ccc(OCc2nc(-c3ccccc3)no2)c(C)c1	0%	0%	16µM*	/	/	-4%
C=C(c1cccc2ccccc12)P(=O)(O)O	-5%[57.5 µM]	0%	5%	0.17*	>77	0%
N#Cc1nc(-c2ccc(OCc3ccccc3Cl)cc2)oc1NCCCn1ccnc1	-5%[0.369 µM]	0%	0%	2.6*	?	0%
CO/N=C(\C(=O)N[C@@H]1C(=O)N2C(C(=O)O)=C(CSc3nc(=O)c(O)nn3C)CS[C@@H]12)c1csc(N)n1	2%	-2%	5%	/	/	-2%
CCCCN(CCCC)S(=O)(=O)c1ccc(C(=O)Nc2nnc(COC)o2)cc1	-1%	6%	1%	>57	?	-4%
CO[C@@H]1COC(=O)CC=C[C@@H](C)[C@@H]2C=C[C@H](O)[C@@H](COC(=O)[C@H](C)NC(=O)CC=C[C@H]1C)O2	2%[9.22 µM]	/	0%[11.4 µM]	/	/	/
COc1ccccc1C(=O)Nc1cccc(-c2cn3ccsc3n2)c1	-1%	2%	13µM*	?	>77	5%
SMILES	HBB splice mod	GFP derepression	Luciferase inh	Bst PK mod	GBA mod	Ub-GFP proteasome
CCCCOC(=O)Nc1ccc(N2CCOCC2)cc1	0%[9.22 µM]	2%	-16%	/	/	5%
C[C@@H]1C(=O)O[C@H]2[C@@H](O)[C@@]34[C@H]5C[C@H](C(C)(C)C)[C@@]36[C@H](OC(=O)[C@@H]6O)O[C@@]4(C(=O)O5)[C@@]12O	/	0%[9.22 µM]	0%[11.4 µM]	/	/	4%
CC(C)[C@@H](CC(=O)N[C@@H]1CCNC[C@H]1C(=O)N[C@H](CC(=O)N[C@@H](CCC(=O)O)CC(=O)O)Cc1c[nH]c2ccccc12)NC(=O)C[C@H](Cc1c[nH]c2ccccc12)NC(=O)[C@@H]1CCCC[C@H]1N	-1%	/	/	/	/	/
Cc1cccc(CNc2ncncc2-c2cccc(NS(C)(=O)=O)c2)c1	1%	5%[9.22 µM]	1%[2.29 µM]	/	/	8%
O=C(Nc1cccc(Cl)c1)Nc1nccs1	0%[57.5 µM]	-2%	-30%	/	/	-3%
CCCOc1ccc(C(=O)Nc2ccc(N(C)C)cc2)cc1	0%[0.0738 µM]	6%	-26%	/	/	6%[9.17 µM]
Nc1ccc(CCNc2ncnc3c2ncn3[C@@H]2O[C@@H](CO)[C@H](O)[C@@H]2O)cc1	0%	-2%	0%	/	/	4%
CNc1oc(-c2ccc(Cl)cc2)nc1C#N	/	0%[20.6 µM]	-2%[25.5 µM]	3.1*	/	/
COc1cccc(-c2cc(C(=O)N3CCCCC3C)no2)c1 (stereo not given)	0%	-2%	20µM*	/	>77	-2%
Cc1nnc(SCC(=O)Nc2ncc(Cc3ccc(F)cc3)s2)n1N	-1%	0%	-5%	>57	>77	0%
COCCn1c(=O)c(-c2cn(C)c3ccccc23)nc2cnc(OCc3ccccc3)nc21	-1%	0%[9.22 µM]	0%[11.4 µM]	/	/	-7%
CCCCOC(=O)Nc1ccc(N2CCCCC2)cc1	-6%	2%	13µM*	/	/	-9%
CC1CCc2c(sc3nc(SCC(=O)NCc4ccco4)nc(N)c23)C1 (stereo not given)	-6%[57.5 µM]	2%	13µM*	i	>77	3%
Cc1ccc(S(=O)(=O)Nc2ccc3c(c2)ncn3C(C)(C)C)cc1	-1%[9.22 µM]	-2%	2%	/	/	16%
Oc1ccc([C@@H]2CNCc3sccc32)cc1O	3%	-1%	-16%	/	/	5%
CCN1C(=S)SC(=O)C1=C1C=C(C)N(CCOC)C(C)=C1	0%[57.5 µM]	-4%	-1%	/	15*	6%
CCOc1ccc(-n2c(-c3ccco3)n[nH]c2=S)cc1	0%[0.369 µM]	6%	-7%	9.4*	>77	/
Cc1cccc(N2CSC3=C(C#N)C(c4ccc(C)o4)CC(=O)N3C2)c1 (stereo not given)	-8%[0.369 µM]	0%	-20%	>57	15*	-4%
CCOC(=O)CCN1C(=O)[C@H]2[C@H]3[C@H](O)[C@H](O)C/C(=N/NC(=O)OCC)[C@@H]3CC[C@@H]2C1=O	1%[9.22 µM]	/	0%[11.4 µM]	/	/	/
O=C1CC(Sc2nnnn2C2CCCCC2)C(=O)N1c1ccccc1 (stereo not given)	0%	-9%	16µM*	/	>77	-10%
